Source: PubChem BioAssay (NCI)
This is part of a sample that, as a whole, favours compounds with a hit. Of some 83,000 tested, about 20% had one in any assay.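 How to read the values: 0–100, growth inhibition (40 = 60% inhibited); 0, no net growth; -100 to 0, cell death (-40 = 40% of starting cells died; -100 = all dead).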 Unmarked numbers belong to inactive results. Calls of active or inactive are those of the source. The calls were made as follows: active = growth percent below 10; inactive = the rest.

Assays:
Test in all cases: NCI-60 one-dose screen, 48 h (100 = growth as untreated, 0 = no growth, -100 = all killed)
[1] = tested on: DU-145 prostate; conditions: 10 µM
[2] = tested on: K-562 leukemia; conditions: 10 µM
[3] = tested on: MALME-3M melanoma; conditions: 10 µM
[4] = tested on: MDA-MB-231 breast; conditions: 10 µM
[5] = tested on: RXF 393 renal; conditions: 10 µM
[6] = tested on: SF-268 CNS; conditions: 10 µM
[7] = tested on: SF-295 CNS; conditions: 10 µM
[8] = tested on: SF-539 CNS; conditions: 10 µM
[9] = tested on: UACC-257 melanoma; conditions: 10 µM
[10] = tested on: M14 melanoma; conditions: 10 µM
[11] = tested on: HCT-15 colon; conditions: 10 µM
[12] = tested on: HT29 colon; conditions: 10 µM
[13] = tested on: SNB-75 CNS; conditions: 10 µM
[14] = tested on: SNB-19 CNS; conditions: 10 µM
[15] = tested on: U251 CNS; conditions: 10 µM
[16] = tested on: PC-3 prostate; conditions: 10 µM
[17] = tested on: SK-MEL-5 melanoma; conditions: 10 µM
[18] = tested on: UACC-62 melanoma; conditions: 10 µM unless noted
[19] = tested on: LOX IMVI melanoma; conditions: 10 µM
[20] = tested on: SK-MEL-28 melanoma; conditions: 10 µM

## NNc1ccccc1C(=O)O
[1]
  growth: 121%
[2]
  growth: 108%
[3]
  growth: 168%
[4]
  growth: 104%
[5]
  growth: 114%
[6]
  growth: 100%
[7]
  growth: 114%
[8]
  growth: 101%
[9]
  growth: 103%
[10]
  growth: 110%
[11]
  growth: 99.1%
[12]
  growth: 105%
[13]
  growth: 89.4%
[14]
  growth: 113%
[15]
  growth: 107%
[16]
  growth: 99.1%
[17]
  growth: 103%
[18]
  growth: 107%
[19]
  growth: 101%
[20]
  growth: 118%

## C#Cc1cccc(NC(=O)c2ccc(Cl)cc2Cl)c1
[1]
  growth: 112%
[2]
  growth: 85.5%
[3]
  growth: 108%
[4]
  growth: 118%
[5]
  growth: 105%
[6]
  growth: 98.9%
[7]
  growth: 107%
[8]
  growth: 95.7%
[9]
  growth: 108%
[10]
  growth: 98%
[11]
  growth: 87.6%
[12]
  growth: 100%
[13]
  growth: 106%
[14]
  growth: 97.3%
[15]
  growth: 91.3%
[16]
  growth: 82.6%
[17]
  growth: 91.1%
[18]
  growth: 87.9%
[19]
  growth: 98.5%
[20]
  growth: 102%

## COc1cc(C(N)=O)cc(OC)c1OC
[1]
  growth: 112%
[2]
  growth: 112%
[3]
  growth: 110%
[4]
  growth: 105%
[5]
  growth: 119%
[6]
  growth: 101%
[7]
  growth: 100%
[8]
  growth: 98.9%
[9]
  growth: 102%
[10]
  growth: 107%
[11]
  growth: 101%
[12]
  growth: 102%
[13]
  growth: 86.6%
[14]
  growth: 99.2%
[15]
  growth: 96.5%
[16]
  growth: 106%
[17]
  growth: 106%
[18]
  growth: 94.2%
[19]
  growth: 104%
[20]
  growth: 116%

## CCCCOC(=O)c1ccc(C(C)C)cc1
[1]
  growth: 106%
[2]
  growth: 106%
[3]
  growth: 87%
[4]
  growth: 109%
[5]
  growth: 112%
[6]
  growth: 100%
[7]
  growth: 101%
[8]
  growth: 96.6%
[9]
  growth: 77.3%
[10]
  growth: 96.5%
[11]
  growth: 101%
[12]
  growth: 94.9%
[13]
  growth: 84.3%
[14]
  growth: 105%
[15]
  growth: 93.8%
[16]
  growth: 84.7%
[17]
  growth: 106%
[18]
  growth: 103%
[19]
  growth: 96.7%
[20]
  growth: 111%

## CNC(=O)c1ccccc1CC1(O)c2ccccc2Oc2ccccc21
[1]
  growth: 61.3%
[2]
  growth: 22%
[3]
  growth: 29.9%
[4]
  growth: 66.3%
[5]
  growth: 61.3%
[6]
  growth: 57.7%
[7]
  growth: 36.8%
[8]
  growth: 56.5%
[9]
  growth: 58%
[10]
  growth: 42.2%
[11]
  growth: 44.6%
[12]
  growth: 7.73% (active)
[13]
  growth: 58.3%
[14]
  growth: 93%
[15]
  growth: 47.8%
[16]
  growth: 35.3%
[17]
  growth: 41.9%
[18]
  growth: 43.6%
[19]
  growth: 57.9%
[20]
  growth: 63.8%

## O=[N+]([O-])c1ccc(S(=O)(=O)NN=C2CCCCC2)cc1
[1]
  growth: 121%
[2]
  growth: 111%
[3]
  growth: 101%
[4]
  growth: 108%
[5]
  growth: 117%
[6]
  growth: 116%
[7]
  growth: 97.8%
[8]
  growth: 109%
[9]
  growth: 95.6%
[10]
  growth: 106%
[11]
  growth: 115%
[12]
  growth: 107%
[13]
  growth: 87.8%
[14]
  growth: 99.8%
[15]
  growth: 111%
[16]
  growth: 96.8%
[17]
  growth: 105%
[18]
  growth: 117%
[19]
  growth: 95%
[20]
  growth: 110%

## CC(=O)OCC(=O)[C@@]1(O)CC[C@H]2[C@@H]3CC[C@@H]4C[C@H](O)CC[C@]4(C)[C@H]3C(=O)C[C@@]21C
[1]
  growth: 120%
[2]
  growth: 101%
[3]
  growth: 143%
[4]
  growth: 103%
[5]
  growth: 94.8%
[6]
  growth: 102%
[7]
  growth: 104%
[8]
  growth: 100%
[9]
  growth: 101%
[10]
  growth: 110%
[11]
  growth: 106%
[12]
  growth: 117%
[13]
  growth: 88.6%
[14]
  growth: 111%
[15]
  growth: 102%
[16]
  growth: 95.5%
[17]
  growth: 97.1%
[18]
  growth: 103%
[19]
  growth: 101%
[20]
  growth: 121%

## CCOC(=O)CNN
[1]
  growth: 98.6%
[2]
  growth: 79.5%
[3]
  growth: 103%
[4]
  growth: 107%
[5]
  growth: 108%
[6]
  growth: 103%
[7]
  growth: 102%
[8]
  growth: 108%
[9]
  growth: 97%
[10]
  growth: 107%
[11]
  growth: 108%
[12]
  growth: 105%
[13]
  growth: 94.7%
[14]
  growth: 100%
[15]
  growth: 95.7%
[16]
  growth: 99.3%
[17]
  growth: 90.5%
[18]
  growth: 103%
[19]
  growth: 90.6%
[20]
  growth: 115%
